Assay results as given in PubChem BioAssay (NCATS).
Records with an inconclusive call do not appear. Calls of active or inactive are those of the source. The call rests on the fitted dose curve; in most records, active means well fitted inhibition curve with a large enough effect; inconclusive means small, poorly fitted or top-dose-only effect; inactive means flat fitted curve, though single readings scatter.

biological target: Lysine-specific demethylase 5B (Homo sapiens) (UniProt Q9UGL1); test: Optimization screen for KDM5B Histone Demethylases FDH coupled qHTS against the LOPAC library (AID 1347166); conditions: KDM5B demethylation, FDH-coupled NADH fluorescence (FDH is formaldehyde dehydrogenase); series mostly up to 57.5 µM; activity, negative = inhibition: at the top concentration; on activity, negative = inhibition: 0% is about no effect
How it was run: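 KDM5BDeltaAP (200nM final) preincubated 10 min with compound, then 12.5uM H3K4Me3, 25uM a-ketoglutarate, ascorbate, Fe(II), NAD+ and FDH added; 50mM HEPES pH 7.5, 0.01% Tween-20. NADH fluorescence (340/450 nm) change over 30 min, room temperature.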
Potency means the concentration at half of the fitted maximal effect.

Chain of Lysine-specific demethylase 5B (Homo sapiens) (Q9UGL1 whole entry, looked up): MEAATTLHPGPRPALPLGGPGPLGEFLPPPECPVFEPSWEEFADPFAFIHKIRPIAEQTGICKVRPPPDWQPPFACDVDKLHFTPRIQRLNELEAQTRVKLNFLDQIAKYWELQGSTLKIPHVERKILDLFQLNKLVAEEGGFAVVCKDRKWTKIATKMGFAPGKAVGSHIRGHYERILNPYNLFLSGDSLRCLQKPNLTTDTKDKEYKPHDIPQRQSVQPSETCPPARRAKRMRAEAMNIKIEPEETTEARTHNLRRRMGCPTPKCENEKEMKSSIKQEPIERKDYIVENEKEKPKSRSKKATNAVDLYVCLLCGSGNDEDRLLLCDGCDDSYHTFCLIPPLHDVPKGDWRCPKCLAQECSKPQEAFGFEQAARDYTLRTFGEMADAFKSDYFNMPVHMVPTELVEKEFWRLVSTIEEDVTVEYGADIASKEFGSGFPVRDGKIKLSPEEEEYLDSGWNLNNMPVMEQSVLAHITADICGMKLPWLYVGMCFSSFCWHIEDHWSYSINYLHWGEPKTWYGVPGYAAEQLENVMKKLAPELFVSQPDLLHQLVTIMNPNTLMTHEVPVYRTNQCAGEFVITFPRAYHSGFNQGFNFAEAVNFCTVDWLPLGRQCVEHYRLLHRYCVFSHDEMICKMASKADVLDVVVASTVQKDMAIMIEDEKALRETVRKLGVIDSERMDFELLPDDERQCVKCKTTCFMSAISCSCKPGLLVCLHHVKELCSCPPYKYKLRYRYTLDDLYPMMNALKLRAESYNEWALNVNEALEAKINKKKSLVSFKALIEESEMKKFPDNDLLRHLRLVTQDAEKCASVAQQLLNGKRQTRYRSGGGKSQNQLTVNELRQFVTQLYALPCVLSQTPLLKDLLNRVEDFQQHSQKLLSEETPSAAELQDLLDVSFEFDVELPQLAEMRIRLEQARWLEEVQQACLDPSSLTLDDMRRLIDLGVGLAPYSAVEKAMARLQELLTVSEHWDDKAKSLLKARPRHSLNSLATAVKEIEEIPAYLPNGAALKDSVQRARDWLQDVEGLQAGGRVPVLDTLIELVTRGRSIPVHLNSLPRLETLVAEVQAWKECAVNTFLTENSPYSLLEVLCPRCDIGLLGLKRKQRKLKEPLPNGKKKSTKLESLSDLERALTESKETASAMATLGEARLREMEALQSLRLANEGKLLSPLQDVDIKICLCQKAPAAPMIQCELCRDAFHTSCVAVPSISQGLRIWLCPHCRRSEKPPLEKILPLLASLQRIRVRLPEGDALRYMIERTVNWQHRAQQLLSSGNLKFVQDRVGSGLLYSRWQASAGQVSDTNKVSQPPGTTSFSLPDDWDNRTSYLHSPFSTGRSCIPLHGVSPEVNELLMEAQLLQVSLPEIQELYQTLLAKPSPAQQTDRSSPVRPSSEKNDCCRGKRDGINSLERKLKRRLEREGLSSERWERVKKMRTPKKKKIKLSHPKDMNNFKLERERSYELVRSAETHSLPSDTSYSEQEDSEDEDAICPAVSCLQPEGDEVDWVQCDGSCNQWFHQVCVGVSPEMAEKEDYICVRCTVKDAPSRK

SMILES	activity, negative = inhibition	Potency
CCCN(CCC)[C@H]1CCc2c(F)ccc(O)c2C1	-9.35% (inactive)	–
Cc1cc([C@@H]2CCCN2C)on1	-5.97% (inactive)	–
COc1ccc(CNC(=O)/C=C/c2ccc3[nH]cc(CCN(C)C)c3c2)cc1	-15.2% (inactive)	–
C[C@@H]1O[C@@H](O[C@H]2C[C@@H](O)[C@]3(CO)[C@@H]4C(CC[C@]3(O)C2)[C@@]2(O)CC[C@H]([C@@H]3COC(=O)C3)[C@@]2(C)C[C@H]4O)[C@H](O)[C@H](O)[C@H]1O (stereo partly specified)	-4.15% (inactive)	–
NCCCP(=O)(O)O	1.21% (inactive)	–
Ic1ccccc1CNC1C2CCN(CC2)C1C(c1ccccc1)c1ccccc1 (stereo unspecified)	-21.5% (inactive)	–
N[C@@H](CCl)C(=O)O	0.959% (inactive)	–
CCN(CCCl)Cc1ccccc1Br	-9.91% (inactive)	–
N#CCCN	-8.75% (inactive)	–
NCCc1ccc(S(=O)(=O)F)cc1	-3.8% (inactive)	–
CCCCCCC(C)(C)c1ccc([C@@H]2C[C@H](O)CC[C@H]2CCCO)c(O)c1	-13.4% (inactive)	–
C=CCN1C[C@@H](C)N([C@H](c2ccc(C(=O)N(CC)CC)cc2)c2cccc(OC)c2)C[C@@H]1C	-3.11% (inactive)	–
N[C@@H](Cn1ccc(=O)[nH]c1=O)C(=O)O	0.51% (inactive)	–
c1ccc2cc(CC3=NCCN3)ccc2c1	-1.86% (inactive)	–
C[C@H](Cc1ccc2c(c1)OC(C(=O)O)(C(=O)O)O2)NC[C@H](O)c1cccc(Cl)c1	-6.05% (inactive)	–
CCN1C[C@@]2(COC)C3[C@@H](OC)C4[C@@H]1C3([C@@H]1C[C@]3(O)[C@H](OC(=O)c5ccccc5)[C@@H]1[C@]4(OC(C)=O)[C@@H](O)[C@@H]3OC)[C@H](OC)C[C@H]2O	-11.3% (inactive)	–
CCCN1CCc2cc(O)cc3c2[C@H]1Cc1ccc(O)c(O)c1-3	-9.62% (inactive)	–
C[C@H](N)Cc1cccc(C(F)(F)F)c1	-3.33% (inactive)	–

SMILES	activity, negative = inhibition	Potency
COc1ccc2c(c1)/C(=C/c1cnc[nH]1)C(=O)N2	-9% (inactive)	–
C[C@@H]1O[C@H](C[N+](C)(C)C)CS1	-20.9% (inactive)	–
N=C(N)c1ccc(CS(=O)(=O)F)cc1	-1.09% (inactive)	–
CN1CC[C@@]2(C)c3cc(O)ccc3N(C)C12 (stereo partly specified)	–	2510 nM (active)
NC(=O)COc1c(F)cc(SCCNS(=O)(=O)c2ccccc2)cc1F	1.41% (inactive)	–
N[C@@]1(C(=O)O)CC[C@@H](C(=O)O)C1	-4.74% (inactive)	–
C#CCN[C@H](C)Cc1ccccc1	-7.44% (inactive)	–
CCS(=O)(=O)Nc1cccc(C(=C2CCCCC2)c2cnc[nH]2)c1	-0.963% (inactive)	–
CC(C)(C)c1o[nH]c(=O)c1CC(N)C(=O)O (stereo unspecified)	-1.02% (inactive)	–
CCn1cnc2c(Nc3cccc(Cl)c3)nc(N[C@@H]3CCCC[C@@H]3N)nc21	-10.7% (inactive)	–
OCc1cnc[nH]1	-2.62% (inactive)	–
NC(CCCCCP(=O)(O)O)C(=O)O (stereo unspecified)	0.161% (inactive)	–
CC(N)c1cccc(Cl)c1Cl (stereo unspecified)	-6.5% (inactive)	–
CCCN1CC[C@@H]2c3cc(O)ccc3CC[C@@H]21	-10.3% (inactive)	–
COc1ccc2[nH]c3c(c2c1)CCNC3	-23.5% (inactive)	–
C[N+]1(C)CCc2cc3c(cc2[C@H]1[C@@H]1OC(=O)c2c1ccc1c2OCO1)OCO3	-1.28% (inactive)	–
C[Se]C[C@H](N)C(=O)O	9.44% (inactive)	–
CCCn1c(=O)c2[nH]c(C3CCCC3)nc2n(CCCOC(=O)c2ccc(S(=O)(=O)F)cc2)c1=O	-7.05% (inactive)	–
